# Source: ChEMBL document CHEMBL1961873, “Compounds: GSK PKIS; Assays: Nanosyn kinase panel” (2012)
# Key:
# [1] = target: Serine/threonine-protein kinase pim-2 (Homo sapiens) (UniProt Q9P1W9); details: at 1 µM;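 also: each value is a mean of the inhibition measurements against the kinase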
# [2] = target: Serine/threonine-protein kinase pim-3 (Homo sapiens) (UniProt Q86V86); details: at 0.1 µM
# [3] = target: Serine/threonine-protein kinase pim-3 (Homo sapiens) (UniProt Q86V86); details: at 1 µM
# [4] = target: T1, MAP kinase-activated protein kinase 5 (Homo sapiens) (UniProt Q8IW41); details: at 0.1 µM
# T1 sequence (whole entry): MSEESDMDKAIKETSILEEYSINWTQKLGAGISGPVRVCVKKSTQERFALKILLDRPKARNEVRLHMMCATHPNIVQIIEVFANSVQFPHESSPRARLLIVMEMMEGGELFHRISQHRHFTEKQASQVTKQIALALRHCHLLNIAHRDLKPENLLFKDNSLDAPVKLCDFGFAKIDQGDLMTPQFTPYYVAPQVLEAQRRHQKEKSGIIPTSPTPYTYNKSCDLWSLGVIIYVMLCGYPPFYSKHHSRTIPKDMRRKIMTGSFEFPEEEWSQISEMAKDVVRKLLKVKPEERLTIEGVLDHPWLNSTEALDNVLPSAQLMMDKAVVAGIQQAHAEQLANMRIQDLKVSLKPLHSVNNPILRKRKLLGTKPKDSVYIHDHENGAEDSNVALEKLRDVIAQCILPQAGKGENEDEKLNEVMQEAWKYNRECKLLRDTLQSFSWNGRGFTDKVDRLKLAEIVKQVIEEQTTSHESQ
# [5] = target: T1, MAP kinase-activated protein kinase 5 (Homo sapiens); details: at 1 µM
# [6] = target: Serine/threonine-protein kinase SIK1 (Homo sapiens) (UniProt P57059); details: at 0.1 µM
# Chain of Serine/threonine-protein kinase SIK1 (Homo sapiens) (P57059 whole entry): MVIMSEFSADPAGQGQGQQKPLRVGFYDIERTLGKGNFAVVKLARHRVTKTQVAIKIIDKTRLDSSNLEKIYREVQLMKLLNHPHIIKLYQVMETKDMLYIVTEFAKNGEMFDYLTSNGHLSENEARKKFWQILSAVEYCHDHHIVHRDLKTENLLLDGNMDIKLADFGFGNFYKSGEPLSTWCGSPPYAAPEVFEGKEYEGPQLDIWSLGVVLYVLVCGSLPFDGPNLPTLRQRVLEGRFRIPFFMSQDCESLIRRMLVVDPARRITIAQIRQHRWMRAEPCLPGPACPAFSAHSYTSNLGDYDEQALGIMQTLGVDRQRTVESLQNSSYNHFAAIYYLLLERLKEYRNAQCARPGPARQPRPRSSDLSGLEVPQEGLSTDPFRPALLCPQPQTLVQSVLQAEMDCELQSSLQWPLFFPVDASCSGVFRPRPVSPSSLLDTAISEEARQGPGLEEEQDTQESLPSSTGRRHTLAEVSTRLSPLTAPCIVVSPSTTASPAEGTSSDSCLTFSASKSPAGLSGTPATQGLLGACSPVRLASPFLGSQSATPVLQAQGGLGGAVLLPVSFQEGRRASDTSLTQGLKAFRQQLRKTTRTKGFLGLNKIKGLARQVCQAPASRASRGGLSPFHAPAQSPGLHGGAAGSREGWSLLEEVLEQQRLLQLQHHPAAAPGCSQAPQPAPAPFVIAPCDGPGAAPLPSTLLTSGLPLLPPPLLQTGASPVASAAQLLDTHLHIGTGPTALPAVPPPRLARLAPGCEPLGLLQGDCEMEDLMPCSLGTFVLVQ
# [7] = target: Serine/threonine-protein kinase SIK1 (Homo sapiens) (UniProt P57059); details: at 1 µM
# [8] = target: Serine/threonine-protein kinase SIK2 (Homo sapiens) (UniProt Q9H0K1); details: at 0.1 µM
# Chain of Serine/threonine-protein kinase SIK2 (Homo sapiens) (Q9H0K1 whole entry, looked up): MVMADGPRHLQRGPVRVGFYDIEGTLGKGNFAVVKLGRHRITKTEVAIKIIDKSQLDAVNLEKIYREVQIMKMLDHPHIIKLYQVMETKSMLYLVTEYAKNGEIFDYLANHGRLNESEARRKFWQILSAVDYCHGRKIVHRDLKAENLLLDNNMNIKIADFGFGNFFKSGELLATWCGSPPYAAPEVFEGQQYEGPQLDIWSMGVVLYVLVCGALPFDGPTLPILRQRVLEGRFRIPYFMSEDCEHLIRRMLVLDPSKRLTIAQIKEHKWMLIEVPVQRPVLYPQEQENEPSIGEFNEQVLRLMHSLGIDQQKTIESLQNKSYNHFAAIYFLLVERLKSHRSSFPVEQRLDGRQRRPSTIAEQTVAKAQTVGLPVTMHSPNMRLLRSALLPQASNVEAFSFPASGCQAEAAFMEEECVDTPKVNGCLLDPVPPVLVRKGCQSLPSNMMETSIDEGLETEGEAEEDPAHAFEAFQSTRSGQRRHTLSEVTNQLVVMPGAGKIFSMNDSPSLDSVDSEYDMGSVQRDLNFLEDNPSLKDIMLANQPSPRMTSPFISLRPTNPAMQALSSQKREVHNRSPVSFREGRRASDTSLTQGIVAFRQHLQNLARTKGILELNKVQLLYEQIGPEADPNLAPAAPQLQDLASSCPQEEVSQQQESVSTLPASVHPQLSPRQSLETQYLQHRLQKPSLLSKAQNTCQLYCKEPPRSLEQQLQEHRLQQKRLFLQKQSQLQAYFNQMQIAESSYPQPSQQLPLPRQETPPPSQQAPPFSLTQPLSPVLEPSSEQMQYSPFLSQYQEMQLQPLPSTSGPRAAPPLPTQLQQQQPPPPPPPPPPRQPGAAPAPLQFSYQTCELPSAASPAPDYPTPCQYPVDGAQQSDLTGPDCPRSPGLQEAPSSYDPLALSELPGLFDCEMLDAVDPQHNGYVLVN
# [9] = target: Serine/threonine-protein kinase SIK2 (Homo sapiens) (UniProt Q9H0K1); details: at 1 µM
# [10] = target: T2, Serine/threonine-protein kinase TBK1 (Homo sapiens) (UniProt Q9UHD2); details: at 0.1 µM
# T2 sequence (whole entry): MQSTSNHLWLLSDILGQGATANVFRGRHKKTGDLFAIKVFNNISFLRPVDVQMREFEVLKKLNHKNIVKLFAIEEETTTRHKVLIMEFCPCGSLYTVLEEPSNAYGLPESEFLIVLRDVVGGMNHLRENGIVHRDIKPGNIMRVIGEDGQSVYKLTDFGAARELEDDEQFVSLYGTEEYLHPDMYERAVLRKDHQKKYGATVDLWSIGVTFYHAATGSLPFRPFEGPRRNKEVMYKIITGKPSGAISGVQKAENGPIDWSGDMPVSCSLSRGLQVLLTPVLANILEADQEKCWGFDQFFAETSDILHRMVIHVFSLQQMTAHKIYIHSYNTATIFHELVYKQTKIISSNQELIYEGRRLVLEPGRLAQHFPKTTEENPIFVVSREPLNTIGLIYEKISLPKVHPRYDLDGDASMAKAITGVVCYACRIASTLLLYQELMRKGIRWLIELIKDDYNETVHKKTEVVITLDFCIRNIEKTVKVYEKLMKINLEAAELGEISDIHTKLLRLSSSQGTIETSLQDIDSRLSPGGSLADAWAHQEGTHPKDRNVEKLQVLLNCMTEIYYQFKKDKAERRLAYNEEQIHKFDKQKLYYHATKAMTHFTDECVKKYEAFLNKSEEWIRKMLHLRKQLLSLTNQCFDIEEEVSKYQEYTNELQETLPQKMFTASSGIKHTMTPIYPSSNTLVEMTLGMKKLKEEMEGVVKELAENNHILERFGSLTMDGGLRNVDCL
# [11] = target: T2, Serine/threonine-protein kinase TBK1 (Homo sapiens); details: at 1 µM
# [12] = target: T3, Testis-specific serine/threonine-protein kinase 1 (Homo sapiens) (UniProt Q9BXA7); details: at 0.1 µM
# T3 sequence (whole entry): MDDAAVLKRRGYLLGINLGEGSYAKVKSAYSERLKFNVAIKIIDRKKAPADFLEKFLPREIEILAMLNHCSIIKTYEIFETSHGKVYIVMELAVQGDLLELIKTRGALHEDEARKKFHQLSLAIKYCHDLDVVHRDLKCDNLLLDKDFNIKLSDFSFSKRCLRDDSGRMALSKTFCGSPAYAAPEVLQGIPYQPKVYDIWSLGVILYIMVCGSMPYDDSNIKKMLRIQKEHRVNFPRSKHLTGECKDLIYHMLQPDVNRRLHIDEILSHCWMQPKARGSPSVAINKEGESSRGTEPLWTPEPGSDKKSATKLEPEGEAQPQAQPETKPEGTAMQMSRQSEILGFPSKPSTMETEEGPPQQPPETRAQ
# [13] = target: T3, Testis-specific serine/threonine-protein kinase 1 (Homo sapiens); details: at 1 µM
# [14] = target: T4, Testis-specific serine/threonine-protein kinase 2 (Homo sapiens) (UniProt Q96PF2); details: at 0.1 µM
# T4 sequence (whole entry): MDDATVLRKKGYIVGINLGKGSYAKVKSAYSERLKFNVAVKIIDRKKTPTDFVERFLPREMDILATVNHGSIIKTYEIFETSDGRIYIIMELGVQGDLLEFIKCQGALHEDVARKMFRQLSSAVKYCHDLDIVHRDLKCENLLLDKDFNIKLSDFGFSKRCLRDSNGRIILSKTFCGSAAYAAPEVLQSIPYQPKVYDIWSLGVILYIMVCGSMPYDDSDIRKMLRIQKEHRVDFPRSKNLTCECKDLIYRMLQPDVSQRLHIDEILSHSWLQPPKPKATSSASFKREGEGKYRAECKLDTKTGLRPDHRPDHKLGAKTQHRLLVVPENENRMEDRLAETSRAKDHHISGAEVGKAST
# [15] = target: T4, Testis-specific serine/threonine-protein kinase 2 (Homo sapiens); details: at 1 µM
# [16] = target: Casein kinase I isoform alpha (Homo sapiens) (UniProt P48729); details: at 0.1 µM
# Chain of Casein kinase I isoform alpha (Homo sapiens) (P48729 2-337 limits assumed): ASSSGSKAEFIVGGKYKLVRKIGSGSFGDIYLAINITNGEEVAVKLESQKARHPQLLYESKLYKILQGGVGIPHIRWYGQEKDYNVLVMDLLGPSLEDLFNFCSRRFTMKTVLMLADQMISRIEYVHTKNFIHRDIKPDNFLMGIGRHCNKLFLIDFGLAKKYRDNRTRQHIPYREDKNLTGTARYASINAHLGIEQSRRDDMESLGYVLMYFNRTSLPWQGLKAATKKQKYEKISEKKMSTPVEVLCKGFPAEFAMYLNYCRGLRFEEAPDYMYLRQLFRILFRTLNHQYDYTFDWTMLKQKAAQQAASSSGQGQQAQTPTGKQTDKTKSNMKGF
# [17] = target: Casein kinase I isoform alpha (Homo sapiens) (UniProt P48729); details: at 1 µM
# [18] = target: Casein kinase I isoform gamma-1 (Homo sapiens) (UniProt Q9HCP0); details: at 0.1 µM
# Chain of Casein kinase I isoform gamma-1 (Homo sapiens) (Q9HCP0 whole entry, looked up, canonical isoform): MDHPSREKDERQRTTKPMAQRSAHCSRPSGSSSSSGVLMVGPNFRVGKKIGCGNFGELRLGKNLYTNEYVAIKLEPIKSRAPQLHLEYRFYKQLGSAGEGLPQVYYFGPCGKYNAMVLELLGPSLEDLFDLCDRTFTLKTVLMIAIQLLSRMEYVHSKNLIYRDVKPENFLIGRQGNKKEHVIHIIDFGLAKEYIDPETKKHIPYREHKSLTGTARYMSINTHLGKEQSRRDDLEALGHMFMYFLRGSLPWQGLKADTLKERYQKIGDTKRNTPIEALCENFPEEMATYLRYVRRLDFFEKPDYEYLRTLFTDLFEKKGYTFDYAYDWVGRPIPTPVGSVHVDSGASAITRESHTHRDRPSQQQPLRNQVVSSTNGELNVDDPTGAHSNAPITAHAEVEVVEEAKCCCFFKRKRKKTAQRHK
# [19] = target: Casein kinase I isoform gamma-1 (Homo sapiens) (UniProt Q9HCP0); details: at 1 µM
# [20] = target: Casein kinase I isoform gamma-2 (Homo sapiens) (UniProt P78368); details: at 0.1 µM;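 also: values are mean inhibition figures reported as part of the GSK PKIS dataset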
# Chain of Casein kinase I isoform gamma-2 (Homo sapiens) (P78368 whole entry, looked up, canonical isoform): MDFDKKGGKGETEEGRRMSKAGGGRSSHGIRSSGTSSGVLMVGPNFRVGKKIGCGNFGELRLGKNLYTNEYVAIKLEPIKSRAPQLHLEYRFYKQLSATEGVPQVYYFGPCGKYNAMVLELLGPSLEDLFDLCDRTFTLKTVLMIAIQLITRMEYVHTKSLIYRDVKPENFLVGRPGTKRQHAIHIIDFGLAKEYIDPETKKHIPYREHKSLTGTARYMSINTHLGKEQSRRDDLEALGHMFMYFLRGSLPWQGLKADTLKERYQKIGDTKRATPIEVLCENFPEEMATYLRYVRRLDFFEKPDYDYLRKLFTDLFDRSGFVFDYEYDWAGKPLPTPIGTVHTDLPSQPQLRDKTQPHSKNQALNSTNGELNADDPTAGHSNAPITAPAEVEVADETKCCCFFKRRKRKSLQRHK
# Chain of Serine/threonine-protein kinase pim-2 (Homo sapiens) (Q9P1W9 whole entry, looked up): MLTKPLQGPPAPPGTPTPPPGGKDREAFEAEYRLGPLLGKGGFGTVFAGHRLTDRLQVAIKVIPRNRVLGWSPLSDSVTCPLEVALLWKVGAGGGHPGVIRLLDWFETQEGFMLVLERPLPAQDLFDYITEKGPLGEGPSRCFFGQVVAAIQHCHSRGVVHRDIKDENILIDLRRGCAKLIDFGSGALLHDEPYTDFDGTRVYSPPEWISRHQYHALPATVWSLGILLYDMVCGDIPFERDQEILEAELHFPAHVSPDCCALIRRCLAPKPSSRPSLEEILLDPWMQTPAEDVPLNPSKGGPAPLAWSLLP
Structure (SMILES),inhibition [1] [%],inhibition [2] [%],inhibition [3] [%],inhibition [4] [%],inhibition [5] [%],inhibition [6] [%],inhibition [7] [%],inhibition [8] [%],inhibition [9] [%],inhibition [10] [%],inhibition [11] [%],inhibition [12] [%],inhibition [13] [%],inhibition [14] [%],inhibition [15] [%],inhibition [16] [%],inhibition [17] [%],inhibition [18] [%],inhibition [19] [%],inhibition [20] [%]
Cc1ccc(NC(=O)CC2CC2)cc1-c1ccc(C(=O)NCC2CC2)cc1,0.37,0.23,1.25,1.21,1.26,3.64,9.75,5.46,4.87,2.81,5.71,3.65,2.94,2.59,1.29,7.12,3.9,1.42,2.32,2.95
CN(C)c1cc2c(Nc3ccc4c(cnn4Cc4ccccc4)c3)ncnc2cn1,0.31,-0.8,0.43,0.61,0.28,3.9,4.59,2.41,4.92,1.07,3.14,3.54,-2.44,1.31,-1.33,0.64,4.63,2.47,3.24,2.05
Cc1ccc2c(-c3ccnc(Nc4cccc(C(F)(F)F)c4)n3)c(-c3ccccc3)nn2n1,-0.7,0.5,1.85,1.8,1.94,6.3,15.8,1.03,9.81,3.23,4.86,3.88,4.11,1.4,2.15,15.3,59.2,5,14,3.82
COc1ccc2ncnc(Nc3ccc(OCc4ccccc4)cc3)c2c1,0.96,0.32,0.59,0.99,1.13,1.08,5.56,3.18,3.43,1.67,1.27,1.95,3.16,0.6,2.34,6.26,8.76,1.48,2.76,1.66
[O-][S+]1CCN(Cc2ccc(-c3ccc4ncnc(Nc5ccc(OCc6ccccc6)c(Cl)c5)c4c3)o2)CC1,0.25,0.7,1.32,0.67,0.37,0.43,7.59,1.44,5.75,0.91,2.35,2.58,2.95,1.24,1.08,1.88,2.94,1.25,2.34,0.8
COC(=O)Nc1nc2cc(Oc3ccc(NC(=O)Nc4cccc(Br)c4)cc3)ccc2[nH]1,-0.13,-0.57,0.5,1.32,1.31,7.8,11.9,-0.32,7.96,-1.34,3.82,2.91,2.52,2.72,2.43,4.89,9.35,1.77,2.02,0.89
O=S(=O)(CCOCc1ccc(-c2ccc3ncnc(Nc4ccc(OCc5cccc(F)c5)c(Cl)c4)c3c2)o1)c1ccccc1,2.24,0.82,2.26,0.61,0.15,3.79,5.54,0.88,1.15,0.12,2.8,2.84,3.29,0.64,1.88,-0.6,-0.08,0.56,1.02,0.09
CN(C)CCCn1c(-c2nonc2N)nc2cnccc21,0.24,-0.78,1.03,0.98,-0.25,3.24,8.57,-0.97,5.74,1.24,6.08,3.44,7.78,0.64,0.45,5.03,6.31,4.45,5.34,3.15
c1ccc(Cc2nc3ccc(Nc4ncnc5ccccc45)cc3[nH]2)cc1,0.02,0.69,3.67,1.42,1.52,3.13,5.43,2.47,7.91,3.57,5.54,0.97,2.75,-0.59,4.11,8.25,7.49,2.6,6.23,2.94
NC(=O)c1cccc(Nc2nccc(Nc3cccc(F)c3)n2)c1,0.31,0.13,2,0.33,-0.56,9.14,37,7.47,25.1,1.55,6.93,-0.18,0.75,0.59,-0.96,-0.75,1.32,0.88,1.67,0.97
CCS(=O)(=O)c1ccc(OC)c(Nc2nccc(N(C)c3ccc4c(C)n[nH]c4c3)n2)c1,0.56,-0.02,0.25,1.5,1.32,3.91,23.5,-0.54,7.47,2.62,4.2,4.59,5.05,1.98,1.88,2.29,1.04,4.4,4.99,3.88
COC(=O)c1ccc2c(c1)C(=Cc1cc(Br)c(O)c(Br)c1)C(=O)N2,53.2,18.4,64.3,0.85,2.43,8.54,14.4,3.66,9.93,1.23,6.58,3.53,5.53,-0.06,1.17,1.76,6.74,3.99,6.68,4.6
NS(=O)(=O)c1ccc(N/N=C2\C(=O)Nc3ccc(Cl)cc32)cc1,2.1,0.5,4.86,1.31,3.24,3.88,10.9,3.51,10.6,2.27,9.93,4.37,6.32,3.29,2.98,3.27,4.21,2.59,3.4,2.56
